Broadly, the Inhibition is the drop in the measured response relative to a control, in per cent.

The structures appear in SMILES notation. Results with a measured potency or affinity are listed apart.

For assay [1], the system named is Staphylococcus aureus. Conditions: Concentration 20 uM; ASSAY_TEST Inhibition of Bacterial Growth; detection method Absorption (OD600); MEDIA CAMHB; plate type 384well; NBS; CORNING #3640; time 18 hr.
Assay [2] deals with Escherichia coli. Conditions: Concentration 20 uM; ASSAY_TEST Inhibition of Bacterial Growth; detection method Absorption (OD600); MEDIA CAMHB; plate type 384well; NBS; CORNING #3640; time 18 hr.

As for `Cc1ccc(N(CC2=NCCN2)c2cccc(O)c2)cc1` [PHENTOLAMINE], the figures for the Inhibition in assay [1] and in assay [2] were 2.09% and -2.29%, respectively.
As for `C=CCc1ccc(O)c(-c2ccc(O)c(CC=C)c2)c1` [HONOKIOL], the Inhibition in assay [1] is 11.41%; in assay [2] it was 4.96%.
For `O=C(NCCN1CCOCC1)c1ccc(Cl)cc1` [MOCLOBEMIDE] the same measures were 3.95% and 0.74%.
With `CC(C)(C)NC[C@H](O)COc1nsnc1N1CCOCC1.O=C(O)/C=C\C(=O)O` [TIMOLOL MALEATE], the results for the Inhibition in assay [1] and in assay [2] were 2.99% and 1.71%, respectively.
Consider `CCN(CC)CCNC(=O)c1cc(Cl)c(N)cc1OC.Cl`, for which the Inhibition in assay [1] is on record as 7.88%; in assay [2], -6.93%.
Turning to `COc1ccc2c(c1)c(CC(=O)O)c(C)n2C(=O)c1ccc(Cl)cc1.O`, the Inhibition in assay [1] is recorded as 8.16%; in assay [2] it was 7.22%.
Regarding `O=C(O)CCNC(=O)c1ccc(N=Nc2ccc(O)c(C(=O)O)c2)cc1`, the Inhibition in assay [1] is recorded as 1.56%; in assay [2], -1.37%.
For `Cl.O=c1n(CCCN2CCN(c3cccc(Cl)c3)CC2)nc2ccccn12` [TRAZODONE HYDROCHLORIDE], the results for the Inhibition in assay [1] and in assay [2] were 11.44% and 0.18%, respectively.
With `CN1CCN(C2=Nc3ccccc3Oc3ccc(Cl)cc32)CC1.O=C(O)CCC(=O)O` [LOXAPINE SUCCINATE], the Inhibition in assay [1] came out at 9.14%; in assay [2], 4.68%.
As to `Cc1cn([C@H]2C=C[C@@H](CO)O2)c(=O)[nH]c1=O` [STAVUDINE], the Inhibition in assay [1] worked out at 17.22%; in assay [2] it was 4.38%.
For `Cc1ccc(C)c(OCCCC(C)(C)C(=O)O)c1` [GEMFIBROZIL], the Inhibition is listed as 11.1% in assay [1] and 2.56% in assay [2].
For the molecule `COc1ccccc1OCCNCC(O)COc1cccc2[nH]c3ccccc3c12` (centres undefined) [CARVEDILOL], the figures for the Inhibition in assay [1] and in assay [2] were 10.39% and 6.44%, respectively.
